In PubChem BioAssay (NCI):
This is part of a sample that, as a whole, favours compounds with a hit. Of some 83,000 tested, about 20% had one in any assay.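 Treatment: one concentration, 48 hours, 96-well format. Scoring: percent growth, with anything below 10 considered active.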 A number with no mark means an inactive call. Calls of active or inactive are those of the source.

How the values were obtained:
Test in all cases: NCI-60 one-dose screen, 48 h (100 = growth as untreated, 0 = no growth, -100 = all killed)
Details in all cases: 10 µM
786-0 renal = system: 786-0 renal
MALME-3M melanoma = system: MALME-3M melanoma
UACC-257 melanoma = system: UACC-257 melanoma
SN12C renal = system: SN12C renal
TK-10 renal = system: TK-10 renal
ACHN renal = system: ACHN renal
CAKI-1 renal = system: CAKI-1 renal
A498 renal = system: A498 renal
RPMI-8226 leukemia = system: RPMI-8226 leukemia
OVCAR-8 ovarian = system: OVCAR-8 ovarian
OVCAR-5 ovarian = system: OVCAR-5 ovarian
SK-OV-3 ovarian = system: SK-OV-3 ovarian
IGROV1 ovarian = system: IGROV1 ovarian
OVCAR-3 ovarian = system: OVCAR-3 ovarian
NCI/ADR-RES ovarian = system: NCI/ADR-RES ovarian
T-47D breast = system: T-47D breast
BT-549 breast = system: BT-549 breast
MDA-MB-435 melanoma = system: MDA-MB-435 melanoma
MCF7 breast = system: MCF7 breast
HCT-116 colon = system: HCT-116 colon

`COCCOCCOCCOc1ccc(-n2cc(CCCN(CCNc3ccnc4cc(Cl)ccc34)C(=O)CCC(=O)O[C@@H]3O[C@@H]4OC5(C)CC[C@H]6[C@H](C)CC[C@@H]([C@H]3C)[C@@]46OO5)nn2)cc1` was tested, and the growth (786-0 renal) was 47%, the growth (MALME-3M melanoma) was -61.2% (active) and the growth (UACC-257 melanoma) was 13.1%. It also gave a growth (SN12C renal) of 52.2%, a growth (TK-10 renal) of 52.5% and a growth (ACHN renal) of 47.1%. The growth (CAKI-1 renal) was 39.7%, the growth (A498 renal) was 94.9% and the growth (RPMI-8226 leukemia) was 26.3%. It also gave a growth (OVCAR-8 ovarian) of 20.9%, a growth (OVCAR-5 ovarian) of 52.2% and a growth (SK-OV-3 ovarian) of 76.1%. For the same compound, the growth (IGROV1 ovarian) was 44.8%, the growth (OVCAR-3 ovarian) was 35.3% and the growth (NCI/ADR-RES ovarian) was 26.8%. The growth (T-47D breast) was 20.6%, the growth (BT-549 breast) was 4.88% (active) and the growth (MDA-MB-435 melanoma) was 24.8%. It also gave a growth (MCF7 breast) of 22.2% and a growth (HCT-116 colon) of 15.5%.

Work on `C#CC[Se]C(=O)c1ccc(C(=O)[Se]CC#C)s1` yielded a growth (786-0 renal) of 82.2%, a growth (MALME-3M melanoma) of 98.1% and a growth (UACC-257 melanoma) of 90.7%. It also gave a growth (SN12C renal) of 85.9%, a growth (TK-10 renal) of 84.8% and a growth (ACHN renal) of 43.6%. For the same compound, the growth (CAKI-1 renal) was 106%, the growth (A498 renal) was 101% and the growth (RPMI-8226 leukemia) was 86%. For the same compound, the growth (OVCAR-8 ovarian) was 75.6%, the growth (OVCAR-5 ovarian) was 81.3% and the growth (SK-OV-3 ovarian) was 110%. For the same compound, the growth (IGROV1 ovarian) was 85.5%, the growth (OVCAR-3 ovarian) was 84.5% and the growth (NCI/ADR-RES ovarian) was 76.1%. The growth (T-47D breast) was 88.8%, the growth (BT-549 breast) was 101% and the growth (MDA-MB-435 melanoma) was 95.8%. For the same compound, the growth (MCF7 breast) was 91.5% and the growth (HCT-116 colon) was 14%.

`COC(=O)C[C@](O)(CCCC(C)C)C(=O)O[C@H]1C(OC)=C[C@@]23CCCN2CCc2cc4c(cc2[C@@H]13)OCO4` was tested, and the growth (786-0 renal) was 2.04% (active), the growth (MALME-3M melanoma) was -38.5% (active) and the growth (UACC-257 melanoma) was -25.9% (active). For the same compound, the growth (SN12C renal) was 6.06% (active), the growth (TK-10 renal) was 4.08% (active) and the growth (ACHN renal) was -8.49% (active). The growth (CAKI-1 renal) was -3.49% (active), the growth (A498 renal) was -17.2% (active) and the growth (RPMI-8226 leukemia) was -20.7% (active). The growth (OVCAR-8 ovarian) was -21.3% (active), the growth (OVCAR-5 ovarian) was 5.45% (active) and the growth (SK-OV-3 ovarian) was 0.521% (active). For the same compound, the growth (IGROV1 ovarian) was 8.76% (active), the growth (OVCAR-3 ovarian) was -31% (active) and the growth (NCI/ADR-RES ovarian) was 14.1%. The growth (T-47D breast) was 2.21% (active), the growth (BT-549 breast) was -17.8% (active) and the growth (MDA-MB-435 melanoma) was 1.79% (active). For the same compound, the growth (MCF7 breast) was -6.98% (active) and the growth (HCT-116 colon) was -7.84% (active).
